Source: article PMC13494018

B1: d3r1_design_ppi_687_dldesign_0_cycle0_af2pred (protein)
chain: MKKEEEEKKKKEKLKKKVEEKKEELKELKKAKEELEKAIEKLKPLAEKDPRIKANAEAAKKAAEEELKKKEEELEKLKKELE
B2: d3r1_design_ppi_230_dldesign_0_cycle1_af2pred (protein)
chain: TLAESALKALKVIGKAAVEVAKELGEEVYKKVKKEVEKLLKEVESASPEERAKLAAEAAKKMQKKLEELEKLLKEKKKK
B3: d3r1_design_ppi_578_dldesign_0_cycle1_af2pred (protein)
chain: MEELEEAKKRAEELKKEVEENKEKFKEASKEAQELADNSLKAIKAAFKYIEEKEEVENAKRAVEVAEENYKKAKELAEKLLKEK
B4: d3r1_design_ppi_79_dldesign_0_cycle0_af2pred (protein)
chain: MTDEEIAKKLIEVAKKAKEEAEKKLKDDPEKVKKVKEIAEEAIKEAKKDPKKGPEALQKAAEEMEKLVKE
B5: d8r1_design_ppi_427_dldesign_0_cycle0_af2pred (protein)
chain: MSRIAAWVIAAISAAATDPAEADKVAARAAEEALANPEKADEALALAAETARAAGLDAATVDAAVARIRALVAAL
B6: d3r1_design_ppi_135_dldesign_0_cycle1_af2pred (protein)
chain: GSLEEYEKLLAENSKLAVEKATKAAKEEVKKKGTEEAAKEATKRLEALAKALKSSGFKGTKEEAEKAKEAAKKLEKEAKKIAK
B7: d3r1_design_ppi_578_dldesign_0_cycle0_af2pred (protein)
chain: MEELEEARKRADELEKEVKKLEPLFKEASKEAAELAENAKKAIEAAKKFIEDKSQIELAQRAVDQAEKNLKLAKELMEKILKEK
B8: d3r1_design_ppi_728_dldesign_0_cycle0_af2pred (protein)
chain: SLKESVDKKVEKLKEEAKKLAKYDPELAKKAIEYAEKAKKAKTLEEAGKYANKASEYIEEAEKKAKEKKEEEAK
B9: d3r1_design_ppi_589_dldesign_0_cycle1_af2pred (protein)
chain: MEEDAKKAQEVADLLAKTAATGPAYADEAIAKTAEVLGPYFAEKLKKAIAAGPEEVKKMYDIVKQHAENIKAA
B10: d3r1_design_ppi_168_dldesign_0_cycle1_af2pred (protein)
chain: ANKEEAKKAATEGQDAMAELRALKKEGGDPEEIKKAGDKAIESYEKAGELDPSIKERADKMIEAAKKLTEEGIKASKEK
B11: d3r1_design_ppi_418_dldesign_0_cycle1_af2pred (protein)
chain: DKNEAIKNTLKGAEKAVKELKKEAIKDPEKAEEYAKRAEEIAKAAKELAKQGTEEAKEEAKKVEKEAKEAKKEAKKVVEEKKKKE
B12: d3r1_design_ppi_608_dldesign_0_cycle1_af2pred (protein)
chain: ATEEAKKYAEKAKELAKKAEEAAKKEGVEAGEEYLEKAKEEVLKAYKYAAESGDEEAKKAAEEALEAVEKAEKEIEKIKKEKE
B13: d3r1_design_ppi_130_dldesign_0_cycle0_af2pred (protein)
chain: SASEKANNELAAKLAVESAKKYLEEAEKLEKEDKEKAKKLLKEIAEKAEAGVKAFADSPEAPELKKLAEEAKAKIEEI
B14: d3r1_design_ppi_340_dldesign_0_cycle1_af2pred (protein)
chain: EKEKVRKEAEKAIKKAKAAAKAAKAGKDLKAAEKAVKEAAKAAKAAVEAGDPELAEKVAKAAQEASTALNAALSKRLAA
B15: d3r1_design_ppi_53_dldesign_0_cycle1_af2pred (protein)
chain: ASEADRAQVRAEGMAEALKLRAEAAAPLLSPEAVAEIKALAEKMAADPENRDAYYAAAVALLDAALAAAKA
B16: d3r1_design_ppi_418_dldesign_0_cycle0_af2pred (protein)
chain: SEAEAVKATLKGAKETVKELKKEAEKNPEKAEEYAKEAEKIAKAAEKLAEKSSEEAKKEAKEVKEEAKEAKKLAKKIIEEKKAKE
B17: d3r1_design_ppi_576_dldesign_0_cycle1_af2pred (protein)
chain: GEEEEKAKETIKKMEELAKKGAENPEKGKEYVAEAMRIGRETAKELSEEVGEKVLKKAEEIASEAMKKVLENKKKLA
B18: d3r1_design_ppi_648_dldesign_0_cycle0_af2pred (protein)
chain: GEEAAKKSKEAEKALEEAKKILKEGGKEGEEKAKKLVEEKVKELKKWGKETGTGGEALAKILKEEFEKAKKEK
B19: d3r1_design_ppi_25_dldesign_0_cycle1_af2pred (protein)
chain: SMAAKSAELRAESRRESILAAARQFAAENPAQGPRALAKAEELVAKAKEFAAATKDPAEAAAFAAQQAEEFRAYLAALEAEAA
B20: d3r1_design_ppi_36_dldesign_0_cycle1_af2pred (protein)
chain: EEERLKEAEETYKKLLEELYKESLKEIEEAAKKGPEAAKKALEKAKAEFDEYEKGLLPEYAKEVKEKLEKEAEKLIKKAK
B21: d3r1_design_ppi_688_dldesign_0_cycle0_af2pred (protein)
chain: MEELAEKAAKTASAALKEYATEEEKEEAEKKSKEFEKLAEEGKKNPEKAEEVLKELLEKAKEYQKKLEEKEKKEKEE
B22: d3r1_design_ppi_237_dldesign_0_cycle0_af2pred (protein)
chain: TPLEQLGKLVKEAKKAAKEAKELIKKGKAKEAAKLAREAAKKQIEKAKKIGEEYPEAKASAEAAAAYIEALAKEVEKEAKAAEA
B23: d8r1_design_ppi_92_dldesign_0_cycle1_af2pred (protein)
chain: ERERERAAIRALLATVDAEYAKAAKEGPEAADAGIERVAAAAAAAGALGPDTASAGRFAVGVYRTLAEKVKAAWAA
B24: d8r1_design_ppi_860_dldesign_0_cycle0_af2pred (protein)
chain: DEAYELAAEALARASELRAAAAAARAARGAAGVAEAAALDAEAVRVLEEAAKKLKALGSGLGKNLEAAARRLAERAAAATAAARA
B25: d3r1_design_ppi_123_dldesign_0_cycle1_af2pred (protein)
chain: DPAVETTKANGKALLTKVAKEAAEVAAKIDPAKAKEITDYAAKALKAGDVTEIAKAVKKVSEELEKYKKELEKKEKEA
B26: d3r1_design_ppi_404_dldesign_0_cycle0_af2pred (protein)
chain: SMTEIAQKAYEKAEEARKKMLKKAEEDPEARPKLPEIEALMKEAREKAVSAVVELLTKGESEEEAMKKAEEIIEEAKKEAEKIMK
B27: d3r1_design_ppi_688_dldesign_0_cycle1_af2pred (protein)
chain: AVENAKKAAEQATKALKAYATEEEKEEAEKKGKEFKKLAEEAKADPSKAEEVLNKLLKEAKEYDKKLEEKEKKEKEE
B28: d8r1_design_ppi_1354_dldesign_0_cycle1_af2pred (protein)
chain: SRAAAAKAFGKAAVEQLKKLAKAAGAEEARKLAKQLQADFAAFAAAVPEVAAEFKAAAEAAKKAAEEVAKEQEAKAAAAAAA
B29: d3r1_design_ppi_404_dldesign_0_cycle1_af2pred (protein)
chain: NKVEVAQKAYDKAKEAKEKMIKEAKENPEAKPKIPEIEALMKKAQEEAVGKAVELLDKGATPEEALKAAEKIIKEAEKKAKEIIE
B30: d3r1_design_ppi_123_dldesign_0_cycle0_af2pred (protein)
chain: SENDKITLEQAKKLLEKEAKRAAEVAEKIDKEKAKKIKKYAEEALKKGKLTELAKAVKKVSEELEKYEKKLKEEEEKA
B31: d3r1_design_ppi_541_dldesign_0_cycle1_af2pred (protein)
chain: MEEEKKKIEEEIEEVKEALKEAEKLFAKDPVAGAKYAENLAIALKKRGLSEEAINLAKEAAEKLKAEAEKVKAA
B32: d3r1_design_ppi_369_dldesign_0_cycle1_af2pred (protein)
chain: AVPAELREILSKQALAKMEELEKEAKEKADTPEGLEVMEEAAEWFREAAKGLRAAGDEETAKKMEEKAKELEELAKEKKEK
B33: d8r1_design_ppi_568_dldesign_0_cycle1_af2pred (protein)
chain: AARHLALAIRGVLKADDAGDAEAAAKAKALLAKAAAALAAGDEAAAKAYATQAAAVADPAYAPVAEAVAAAAAA
B34: d3r1_design_ppi_121_dldesign_0_cycle0_af2pred (protein)
chain: DEALKTAEKAAKEVEELAKEAKEAGDEETAKGLEEMLEKIKELLEKAKKDPSKAKEYAKTAEAIAKVAKKNYEESLKKLKEEKE
B35: d3r1_design_ppi_121_dldesign_0_cycle1_af2pred (protein)
chain: MKALEEAKKAAEKVKKLAKEAKELGDEETAKGLKEMEEEIKKLYKKAKEDPSKAEEYAEIAKKIAEIAKKHYEESKKKLEKEKE
B36: d3r1_design_ppi_175_dldesign_0_cycle1_af2pred (protein)
chain: GSAATLAATAAKLAVKSAKKEMEEAKKNPETGPERLEKYAEILEKAAKDAKATGTAEAKEAAKEAEKEAKKAKEEAKKLK
B37: d3r1_design_ppi_595_dldesign_0_cycle1_af2pred (protein)
chain: DLFKKGIEEAEKAYKKYPKLGLAVAQLVLAKYFLEAAKKSTPEEAKNYLEAAKLALEKSKELLKEVEAKLKAE
B38: d3r1_design_ppi_677_dldesign_0_cycle1_af2pred (protein)
chain: MEEKKKKIDEKLILAGELAKKNGLLGEIVAKKAIEEGRKAGITEFSEEAVEALKIAFAAGAAARAALAAALA

The binders below were run against VTCN1, Q7Z7D3.
Sequence of VTCN1, Q7Z7D3 (Q7Z7D3 whole entry): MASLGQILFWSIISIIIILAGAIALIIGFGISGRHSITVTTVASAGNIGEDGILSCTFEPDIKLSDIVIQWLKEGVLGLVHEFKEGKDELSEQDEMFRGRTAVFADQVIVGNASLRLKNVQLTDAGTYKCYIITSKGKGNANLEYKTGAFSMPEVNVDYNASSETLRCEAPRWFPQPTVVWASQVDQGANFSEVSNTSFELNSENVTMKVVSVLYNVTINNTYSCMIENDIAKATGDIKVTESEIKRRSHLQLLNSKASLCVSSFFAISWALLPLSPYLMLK

Binding in a display sort, inactive:
B1 not found
B2 not found
B3 not found
B4 not found
B6 not found
B7 not found
B8 not found
B9 not found
B10 not found
B11 not found
B12 not found
B13 not found
B14 not found
B15 not found
B16 not found
B17 not found
B18 not found
B19 not found
B20 not found
B21 not found
B22 not found
B25 not found
B26 not found
B27 not found
B29 not found
B30 not found
B31 not found
B32 not found
B34 not found
B35 not found
B36 not found
B37 not found
B38 not found

The binders below were run against PDL1, Q9NZQ7.
Sequence of PDL1, Q9NZQ7 (Q9NZQ7 whole entry): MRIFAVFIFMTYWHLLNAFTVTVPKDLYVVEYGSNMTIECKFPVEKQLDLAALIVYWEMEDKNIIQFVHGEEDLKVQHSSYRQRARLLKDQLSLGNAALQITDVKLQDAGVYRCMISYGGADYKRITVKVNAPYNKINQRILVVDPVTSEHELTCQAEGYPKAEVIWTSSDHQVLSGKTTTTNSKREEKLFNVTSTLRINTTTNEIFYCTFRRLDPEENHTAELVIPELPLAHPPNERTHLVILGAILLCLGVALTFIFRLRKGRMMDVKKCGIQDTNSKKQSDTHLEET

Binding in a display sort, inactive:
B5 not found
B23 not found
B24 not found
B28 not found
B33 not found
